# Screen size: about 69,000 compounds; about 950 (1.4%) showed an effect of 50% or more. Only a selection was taken, and strong results are over-represented in it overall.
# System: Mycobacterium tuberculosis
# Assay: Cornell M. t heat shock assay; further: in the data most compounds retested in dose-response had high values
# Assay type: functional, organism-based
# Design: dose or concentration left out as unconfirmed
row,Compound,Percent Effect [%]
1,CC(C)(C)c1cc(CN2C[C@H]3CC[C@@H]2CN(Cc2cscn2)C3)n[nH]1,92.4
2,CCn1c(Cn2cncn2)nnc1C1CCN(C[C@H]2[C@@H]3CNC[C@@H]32)CC1,-28.34
3,Cc1cc(C2CCCN(CC(=O)Nc3nc4c(s3)CCC4)C2)n[nH]1 (configuration not stated),104
4,CN(C)C(=O)Cn1c(C2CC2)c(CN2CCC(O)CC2)c2cccnc21.Cl,-13.49
5,CC(C)N1CCCC(CN(C)c2ccc(Cn3ccnc3)cn2)C1 (configuration not stated),-4.084
6,CCOC(=O)N1CC(=O)N(Cc2cccc(OC)c2OC)CC(O)C1 (configuration not stated),45.58
7,CNc1cc(C)nc(-c2cc(NC3CCNCC3)nc3[nH]ccc23)n1,-20.27
8,Cl.c1ccc(CCNc2cccc(C3CCCNC3)n2)cc1 (configuration not stated),-24.38
9,COc1ccc(CN2C[C@@H](OCc3ccccn3)[C@H]3COC[C@H]32)cc1.O=C(O)C(F)(F)F.O=C(O)C(F)(F)F,-14.6
10,COCC(=O)NC1CC2(CCN(CC3CC3)CC2)Oc2ccccc21.O=C(O)C(F)(F)F (configuration not stated),-26.45
11,CC(C)Cc1nc(CN2CCc3onc(-c4cccc(F)c4)c3C2)no1,52.2
12,Cc1cc(C)n(CC2CCCCN2CC(=O)Nc2nnc(C)s2)n1 (configuration not stated),10.12
13,O=C(Nc1ccc(Cl)cn1)c1nn(C2CCS(=O)(=O)C2)c2c1CCCC2 (configuration not stated),11.75
14,CN1C[C@H](O)C[C@H]1c1nc(-c2ccc(OC(F)(F)F)cc2)no1,-7.267
15,O=C(O)C(F)(F)F.O=C(c1cscn1)N1CC[C@@H]2[C@@H]1CCN2CC1CCOCC1,39.35
16,CN(C(=O)C1CCOCC1)[C@@H]1CCC[C@@H](N2CCCC2)[C@@H]1O,60.86
17,CNc1cc(C2CCCNC2)nc(C)n1.Cl.Cl (configuration not stated),-17.65
18,CC(Cn1cccn1)NCc1csc(-c2ccccc2)n1 (configuration not stated),29.32
19,O=C(O)C(F)(F)F.O=C([C@@H]1CCO[C@@H]2CCN(Cc3ccc(F)cc3)C[C@H]21)N1CCCCO1,-25.18
20,O=S(=O)(Cc1ccccc1)NCCNc1ccc(-n2cccc2)nn1,-9.655
21,CC(C)(C)c1n[nH]cc1CNC1CCC(C(F)(F)F)CC1.Cl (configuration not stated),-43.27
22,CN(C)C(=O)CN1CCC2(CCN(CC3CC3)CC2)C1=O.O=C(O)C(F)(F)F,-28.35
23,C=Cc1ccc(CN2C(=O)C3(CCNCC3)Nc3ccccc32)cc1,97.35

row,Compound,Percent Effect [%]
1,Clc1ccccc1-c1nc(CNCCn2cccn2)cs1,54.38
2,CCCc1noc(CN2CCCC2c2ccsc2)n1 (configuration not stated),4.131
3,CSc1nc(N)c2c(n1)N=C1COC(O)=C1C2c1cccc(Cl)c1 (configuration not stated),2.564
4,O=C(O)C(F)(F)F.O=C(c1cccnc1)N1CCC2(CCN(C(=O)c3ccco3)CC2)C1,23.94
5,Cn1cccc1C(=O)NC[C@]12COC[C@H]1CN(Cc1nccs1)C2.O=C(O)C(F)(F)F,-42.54
6,Cn1cnc(S(=O)(=O)N2CCOCC2)c1Cl,-1.938
7,CC(C)c1nn(C)c(N(C)C)c1CNCc1cccc2cccnc12.Cl,16.12
8,COCCCNC(=O)CN(C)C(=O)c1cc(C)ccc1O,5.458
9,CCN(CC)c1ccc(NS(=O)(=O)c2cnn(C)c2)cn1,-23.7
10,CNc1ncc(-c2ccc(NC(=O)[C@@H]3CCCCN3)cc2)cn1,-9.316
11,COCC1CC2(CCN(Cc3ccncc3)CC2)CN1C(C)C.O=C(O)C(F)(F)F.O=C(O)C(F)(F)F.O=C(O)C(F)(F)F (configuration not stated),-9.126
12,O=C(O)C(F)(F)F.O=C(O)C(F)(F)F.c1cc(CN2C[C@@H]3OCCN(CC4CCCO4)[C@@H]3C2)cs1 (some centres not stated),-21.3
13,CC1CN(CC2CCCC2)CCN1c1ccc2nncn2n1 (configuration not stated),85.93
14,CC(=O)N1CCO[C@@H]2CN(S(=O)(=O)c3cccnc3)C[C@@H]2C1.O=C(O)C(F)(F)F,22.17
15,Cc1cnn(CC2CCCN2CC(=O)Nc2cc(C(C)(C)C)no2)c1 (configuration not stated),73.93
16,CN(C)C(=O)N1CCC2(CCCN(Cc3cnn(C)c3)C2)C1.O=C(O)C(F)(F)F (configuration not stated),-9.776
17,CN(C)CC(=O)N1CCC2(CCc3cc(-c4cccnc4)ccc32)CC1.O=C(O)C(F)(F)F.O=C(O)C(F)(F)F,53.15
18,CN(C)C(=O)COC1COC2(CCN(CC3CCOCC3)CC2)C1.O=C(O)C(F)(F)F (configuration not stated),-2.67
19,Cc1cc(C(=O)N2CCN(c3nc4c(C(C)C)cccc4s3)CC2)no1,88.51
20,Cc1cccc(CN2C[C@@H]3COC[C@]3(COCC(=O)N(C)C)C2)n1.O=C(O)C(F)(F)F.O=C(O)C(F)(F)F,-9.127
21,CC(C)CCN1C[C@H]2C[C@H](C(=O)N3CCCC3)[C@@H](C1)O2.O=C(O)C(F)(F)F,37.85
22,COc1cccc(C(NCc2ccc(SC)cc2)c2nccn2C)c1 (configuration not stated),112.8
23,Cc1nc(C2CCNCC2)cc(N(C)Cc2cc3cc(F)ccc3[nH]2)n1,81.43

row,Compound,Percent Effect [%]
1,Cc1cccc2c1OCCC2NCc1c(C)nn(C)c1N(C)C (configuration not stated),-4.09
2,COc1cccc(CNC2CCc3ccc(C)cc32)n1 (configuration not stated),6.41
3,CN(Cc1cncnc1)[C@H]1CN(C(=O)c2ccco2)[C@@H]2CCCO[C@@H]21,-2.729
4,CCn1ncc2c1C(COC)N(C(=O)c1cscn1)CC2.O=C(O)C(F)(F)F (configuration not stated),-5.863
5,CCN1CC(O)CN(C(=O)c2cccc(C(F)(F)F)c2)CC1=O (configuration not stated),31.6
6,N#Cc1nc(COc2ccc3c(c2)OCO3)oc1NC1CCCCC1,5.438
7,CS(=O)(=O)N[C@@H]1CN(C(=O)c2cc3ccccc3s2)C[C@H]1O,101.8
8,CCCS(=O)(=O)N1CCCC(c2nc(-c3ccccc3)c[nH]2)C1 (configuration not stated),97.89
9,Cc1cc(C)n(CC2CCCN2CCCS(C)(=O)=O)n1 (configuration not stated),7.273
10,CC1(C)CC(N(Cc2cccnc2)Cc2cccc(F)c2)CC(C)(C)N1.O=C(O)CC(O)(CC(=O)O)C(=O)O,-20.05
11,CO[C@@H]1CCN(Cc2ccoc2)[C@H]1Cc1ccccc1.O=C(O)C(F)(F)F,14.91
12,Cc1cccc(CN2C[C@@H]3OCCN(CC(=O)N(C)C)[C@@H]3C2)c1.O=C(O)C(F)(F)F,42.49
13,O=C(NCC1CC1)c1nnc2ccc(Cl)cc2n1,102.8
14,Cc1cc(NC(=O)c2nc(N3CCCC3)ncc2Cl)nc(C(C)C)n1,105.6
15,Oc1cc(C2CCCCN2Cc2ccsc2)nc(-c2ccncc2)n1 (configuration not stated),-9.132
16,COCCN1CCc2c(c(COc3cccnc3)nn2C)C1.O=C(O)C(F)(F)F.O=C(O)C(F)(F)F,5.842
17,O=C1CCCN1CCN1CCCC(c2ccn[nH]2)C1 (configuration not stated),4.433
18,O=C(CC1CC2(CCN(CC3CC3)CC2)c2ccccc21)NC1CCC1.O=C(O)C(F)(F)F (configuration not stated),-33.11
19,COCC(=O)N1CCC(=O)N(C2CCCC2)Cc2cc(F)ccc21,44.15
20,CCOC1COC2(CCN(Cc3ccc(C)cc3)CC2)C1.O=C(O)C(F)(F)F (configuration not stated),-2.769
21,CC(C)N1CCC2(C=C(C(=O)NC3CC3)c3ccccc32)CC1.O=C(O)C(F)(F)F,-2.25
22,Cc1ccc(OCC(=O)N2CCCC(n3nc(C)nc3C)C2)cc1 (configuration not stated),-13.19
23,O=C(O)C(F)(F)F.O=C(O)C(F)(F)F.c1cncc(N2CCCC3(CN(Cc4cccs4)CCO3)C2)c1 (configuration not stated),-18.25

row,Compound,Percent Effect [%]
1,Cc1ccc(CN2CC3(CCN(C(=O)c4cccnc4)C3)C2)o1.O=C(O)C(F)(F)F.O=C(O)C(F)(F)F,25.41
2,Cc1c(C2CCCN(C(=O)c3ccncc3)C2)n2c(nc1=O)CCC2.Cl (configuration not stated),-13.79
3,O=C([C@H]1CCCO1)N1CCc2ncnc(NC3CC3)c2CC1,65.17
4,c1cncc(-c2ccc3c(c2)C2(CCNCC2)CC3)c1,-40.79
5,Cc1ccc(CN[C@@H]2COC[C@H]2Cc2cc(C)no2)cc1.O=C(O)CC(O)(CC(=O)O)C(=O)O,0.5554
6,Cc1nc(CCN)cc(N2CCOc3ccc(Cl)cc3C2)n1,51.61
7,O=C(O)C(F)(F)F.O=S(=O)(C1CC1)N1CCCn2cnc(COc3cccnc3)c2C1,9.967
8,COc1ccccc1Oc1ncccc1CNC(=O)[C@@H](C)NC(C)=O,11.05
9,O=C(O)C(F)(F)F.O=C(c1ccc[nH]1)N1CCc2onc(COc3cccnc3)c2C1,7.093
10,CCOC1COC2(CCN(c3cccc(C)n3)CC2)C1.O=C(O)C(F)(F)F (configuration not stated),-0.3848
11,CCn1cc(S(=O)(=O)N(C)Cc2c(Br)cnn2CC)c(C)n1,-19.54
12,O=C(NCCc1cccs1)[C@H]1CO[C@H]2CCN(C3CCC3)C[C@H]2C1.O=C(O)C(F)(F)F,6.34
13,C[C@@H](N)C(=O)N1CC2(CCNCC2)c2cc(Cl)ccc21.Cl.Cl,-22.5
14,Cn1cc(CN2CC[C@]3(C[C@H](Oc4ccccn4)CO3)C2)cn1.O=C(O)C(F)(F)F.O=C(O)C(F)(F)F,21.89
15,Cc1nc(-c2cncnc2C2CCCNC2)no1.Cl.Cl (configuration not stated),-15.54
16,COc1ccccc1CN1C[C@@H]2COC[C@]2(COCc2ccncc2)C1.O=C(O)C(F)(F)F.O=C(O)C(F)(F)F,-12.91
17,CCOCc1nn(C)c2c1CN(Cc1cccs1)CC2.O=C(O)C(F)(F)F,29.88
18,COCC1Cn2nnc(-c3cnn(C)c3)c2CN1Cc1ccoc1.O=C(O)C(F)(F)F (configuration not stated),5.008
19,COc1cccc(CC(=O)N2CC[C@@H](OC)[C@@H]2Cc2cccnc2)c1.O=C(O)C(F)(F)F,11.27
20,Cc1cc(NCCNc2ncccc2C)n2nc(C)cc2n1,16.17
21,Cn1cc(CN2Cc3c(cnn3C)C(COCC3CC3)C2)cn1.O=C(O)C(F)(F)F.O=C(O)C(F)(F)F (configuration not stated),-38.19
22,Cc1noc(NC(=O)c2ccc(OC(F)(F)F)cc2)n1,102.9
23,C[C@]1(O)CN(Cc2ncc[nH]2)CC[C@@H]1Oc1cccc(F)c1,-7.197

# — ChEMBL document CHEMBL3988442, “University of Dundee, Small-Polar-MMV Screening Library” (2021)
